Screening results: PubChem, National Center for Advancing Translational Sciences (NCATS)
HCV inh: qHTS Assay for Inhibitors of Hepatitis C Virus (HCV); Potency, µM (series often up to 41.8 µM), hits mostly inhibitors; Huh7.5.1 HCVcc-Cre infection, luciferase reporter, 44 h; hit rate 3.4% among 340,000; active means well fitted inhibition curve with a large enough effect; inconclusive means small, poorly fitted or top-dose-only effect, or another doubt; inactive means no such curve, though single readings can be large or run the other way
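Reporter virus HCVcc-Cre (~0.5 moi) infects cells exposed to compound; seeding density 1,000 cells/well with 4 h settling beforehand. Luminescence, 15 sec read, taken 44 h post-infection following a 15 min RT substrate incubation.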
FMDV inh: High Throughput Screening for Foot and Mouth Disease Virus Antivirals. AID 1159524, 2015. FMDV antiviral cell-based qHTS. hit rate 1.2% among 410,000. Potency, µM (series often up to 57.9 µM), actives largely listed as inhibitors; calls by dose curve; tested in HEK293T cells; further: read-out not given here; nearly all actives have a fitted effect of over 45% in size
VACV Venus inh: qHTS for Stage-Specific Inhibitors of Vaccinia Orthopoxvirus: Venus Reporter Primary qHTS | Potency, µM (series often up to 36.5 µM), hits mostly inhibitors | hit rate 0.46% among 330,000 | Vaccinia virus Venus reporter expression, fluorescence; calls by dose curve; tested in A549 cells; further: nearly all actives have a fitted effect of over 30% in size
HCMV antiviral: qHTS Assay for inhibitors of the human cytomegalovirus (HCMV); HFF cells, HCMV-luciferase reporter, 72 h; active compounds read low; activity change, negative = inhibition, % at 57.5 µM; hit rate 4.5% among 410,000; in the data active means activity change below about -60%; inconclusive means no clear call, values can overlap the other calls; inactive means above about -39%
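Two-dose cell screen: HFF monolayers treated with compounds and infected with luciferase-expressing HCMV at 1 PFU/cell, 72 h at 37C, then lysed for luciferase measurement.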
VACV mCherry inh: qHTS for Stage-Specific Inhibitors of Vaccinia Orthopoxvirus: mCherry Reporter Primary qHTS | hit rate 0.63% among 310,000 | Vaccinia virus mCherry reporter infection, fluorescence | AID 720579, 2013 | Potency, µM (top dose mostly 36.5 µM), most hits filed as inhibitors; calls by dose curve; tested in A549 cells; further: nearly all actives have a fitted effect of over 35% in size
Of the large screens only hits and unclear results are named; the others gave an inactive call; ! = not confirmed by another sample. A selection: hits, their analogues and other compounds. The true share with any hit is near 7.3%.

O=C(Nc1ccc(F)cc1)c1nn(-c2ccccc2)c(=O)cc1Cl	HCV inh 6.3µM, FMDV inh 22µM, VACV Venus inh 28µM, HCMV antiviral -100, VACV mCherry inh inconclusive
COc1ccc(NC(=O)c2ccc(-c3ccc([N+](=O)[O-])cc3)o2)cc1OC	HCV inh inconclusive, FMDV inh inconclusive, HCMV antiviral -72
COCCCNC(=S)N1CCN(c2nc(-c3ccccc3)cs2)CC1	HCV inh 13µM, FMDV inh inconclusive, HCMV antiviral -67 (no result: VACV Venus inh, VACV mCherry inh)
COc1ccccc1NC(=O)c1cc2cc(Br)ccc2cc1O	HCV inh 11.2µM, FMDV inh inconclusive (no result: VACV Venus inh, VACV mCherry inh)
O=C(NC1CCCCC1)C1CCC(=O)N(Cc2cccc(C(F)(F)F)c2)C1 (configuration not stated)	HCMV antiviral -61
CC(C)(C)OC(=O)N1CCC(c2c(C(=O)NCCN3CCC(Cc4ccccc4)CC3)cnn2-c2ccc(F)cc2)CC1	VACV Venus inh inconclusive, HCMV antiviral -106, VACV mCherry inh inconclusive (no result: HCV inh)
CCCn1c(=O)c2c(nc3n2CCN3Cc2ccco2)n(C)c1=O	none
COc1ccc(CCNC(=O)CCSc2nc(-c3ccco3)cc(C(F)(F)F)n2)cc1	HCV inh inconclusive, HCMV antiviral inconclusive
COc1ccc(-c2nnc(S/C(=C/c3ccc(Cl)cc3)C(=O)O)o2)cc1	none
COc1ccc(-c2csc(C(C)(O)c3ccc(F)c(F)c3)n2)cc1 (configuration not stated)	VACV Venus inh inconclusive, HCMV antiviral -63.5 (no result: HCV inh)
COc1cc2c(c(O)c1OC)-c1c(cc(OC)c(OC)c1OC)C[C@@H](C)[C@@H](C)C2	HCMV antiviral -60.2, VACV mCherry inh inconclusive
N#Cc1c2ccc(OCC(=O)NCc3ccco3)cc2n2ccccc12	HCV inh inconclusive
CN1CCN(C(=O)c2cc3c(s2)-c2ccccc2S(=O)(=O)C3)CC1	none
CCN1CCN(c2oc(/C=C/c3ccc(OC)c(OC)c3)nc2C#N)CC1	none (no result: HCV inh)
Cc1cc2ccccc2n1-c1ccc(C(=O)N2CCC(C(=O)NCc3ccc(Cl)cc3)CC2)s1	FMDV inh inconclusive, VACV Venus inh inconclusive, VACV mCherry inh inconclusive (no result: HCV inh)
Cn1nnnc1Sc1ccc([N+](=O)[O-])cc1Cl	VACV Venus inh inconclusive, HCMV antiviral inconclusive, VACV mCherry inh 10µM
Cc1ccccc1C(=O)Nc1ccc(N2CCN(C)CC2)nc1	none
O=C(CSc1nnc(NC(=O)C2CCC2)s1)Nc1ccc(N2CCOCC2)cc1	HCMV antiviral -108 (no result: VACV Venus inh, VACV mCherry inh)
CCN(CC)C(=O)CSc1nc(-c2ccccc2)cc(-c2ccc(OC)cc2)c1C#N	HCMV antiviral -65 (no result: HCV inh)
COc1ccc(C(=O)N/C(=C\c2ccccc2)C(=O)N2CCOCC2)cc1	none (no result: HCV inh)
O=C(N/N=C\c1ccccc1O)c1ccccc1O	none (no result: HCV inh, VACV Venus inh, HCMV antiviral, VACV mCherry inh)
O=[N+]([O-])c1ccc(S(=O)(=O)c2ccccc2)nc1	HCV inh inconclusive, FMDV inh 35.5µM, VACV Venus inh inconclusive, HCMV antiviral -98.0
Cc1cc(/C=C2/NC(=O)NC2=O)c(C)n1-c1sc2c(c1C#N)CCCC2	HCMV antiviral -73, VACV mCherry inh inconclusive
COCCNCc1nc2sc(C)c(-c3ccccc3)c2c(=O)[nH]1	HCMV antiviral -101.4
Cc1ccc(-c2cnc3n2CCCCC3)cc1	HCV inh inconclusive
CC1CCN(c2c(NCc3ccc(C(=O)N4CCc5ccccc54)cc3)c(=O)c2=O)CC1	HCMV antiviral -84.2
COc1cc(NC(=O)CCCOc2cc(=O)n(C)c3ccccc23)cc(OC)c1OC	none (no result: HCV inh)
Cc1ccc2c(C(=O)CNC3=NCCS3)c(C)[nH]c2c1	VACV Venus inh inconclusive (no result: HCV inh, FMDV inh, HCMV antiviral)
COc1cc2c(cc1OC)C(Cc1ccc(O)cc1)N(C)CC2 (configuration not stated)	none
CCSc1ncc(Cl)c(C(=O)N2CCN(c3ccc(OC)cc3)CC2)n1	none (no result: HCV inh)
COc1ccc(C(=O)Nc2ccc(C)c(S(=O)(=O)N3CCCCCC3)c2)cc1	HCV inh 32µM, FMDV inh 20µM, VACV Venus inh inconclusive, HCMV antiviral -65, VACV mCherry inh inconclusive
O=C(Nc1ccc(Cl)cc1)c1cc2c(cc1O)[nH]c1ccccc12	HCV inh inconclusive, FMDV inh inconclusive, VACV Venus inh inconclusive, HCMV antiviral -81.2, VACV mCherry inh inconclusive
CCOC(=O)/C(=C\C=C1/Sc2ccccc2N1CC)C(C)=O	HCV inh inconclusive, HCMV antiviral -64, VACV mCherry inh inconclusive
CCOC(=O)C1=C(CN2CCN(c3ccccc3F)CC2)NC(=O)NC1c1ccc(OC)cc1 (configuration not stated)	none (no result: HCV inh)
